Our source for the activity change values is PubChem BioAssay AID743279 (National Center for Advancing Translational Sciences (NCATS), 2014).

Structures are written as SMILES. Out of some 360,000 compounds screened, about 17,000 (4.7%) were called active. Another 5% or so got no clear call; they are omitted. For the sample, actives were picked, then their nearest neighbours and some compounds at random. A number with no mark means an inactive call. Cut-off read from the data, not from the text of the source: active = activity change below about -50%; inconclusive = mostly about -30% to -49%; inactive = weaker than that.
% is set by controls: 0 for no effect and ±100 for the full control effect.

A short description of this experiment: qHTS for Inhibitors of Inflammasome Signaling: IL-1-beta AlphaLISA Primary Screen. The settings on record: THP-1 LPS/ATP IL-1B secretion, 16 h; at 57.5 µM, hits give low values. The essentials:
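Secreted IL-1B measured by AlphaLISA bead assay after 16 h compound exposure of THP-1 cells; compounds (final up to 57.5 uM) added 1 h before LPS (250 ng/mL) and ATP (1.25 mM) stimulation; lower signal means less secretion.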
A general note: Quantitative high-throughput screening tests each substance at several concentrations.
Turning to `CC(=O)N(O)CCCCCNC(=O)CCC(=O)N(O)CCCCCNC(=O)CCC(=O)N(O)CCCCCNC(=O)CCC(=O)O`, the activity change was 21.7%. In the case of `Nn1cnnc1N/N=C/c1cc([N+](=O)[O-])c(Cl)cc1Cl` it was -61.8% (active); in that of `CCCNC(=O)C1(C)CCCN(C(=O)c2oc3ccccc3c2C)C1` (centres undefined), 35.7%; in that of `O=C(C(=O)N1CCC(c2ccccc2)CC1)c1ccccc1`, 27.9%. In the case of `CC1C(=O)N(Cc2cn(Cc3ccco3)nn2)CCS(=O)(=O)N1Cc1ccc(-c2cccc(CO)c2)cc1` (centres undefined) it was -17.1%. In the case of `CN1CCN(c2ccc(NC(=O)c3ccc4c(c3)OCCO4)cc2Cl)CC1` it was -72.6% (active). For the compound `Cc1ccc(C(CNC(=O)Nc2ccccc2)N2CCN(C)CC2)cc1` (centres undefined), the activity change is -19.3%. In the case of `O=C(C[C@H]1CC[C@@H](NC(=O)c2ccncc2)[C@@H](CO)O1)NCC1CC1` it was 0.19%; in that of `CSc1ccc(CNC(=O)C2(C)CCCN2C)cc1` (centres undefined), -5.74%; in that of `Cc1cc(NC(=O)CCC(=O)N(c2ccccc2)C(C(=O)NC2CCCC2)c2ccncc2)no1` (centres undefined), -1.05%.

Consider `Cc1ccn(-c2cccc(-n3ccc(C)n3)n2)n1`, for which the activity change is 25.2%. In the case of `CN(C)C(CNC(=O)c1ccc(OCc2cn3ccccc3n2)cc1)c1ccco1` (centres undefined), the activity change is 3.62%.

`Cc1ccc(NS(=O)(=O)c2ccc(C(=O)NCCCN3CCOCC3)cc2)cc1`: the activity change is 6.14%. For `Cc1[nH]c(=O)c(C(=O)/C=C/c2ccccc2)c2c1CCCC2`, the activity change is -98.3% (active). As for `COc1ccc(/C=C/C(=O)NC(=S)N2CCCC(C(N)=O)C2)cc1` (centres undefined), the activity change is -22.6%. Then `CC1=CC(=NNS(=O)(=O)c2ccc([N+](=O)[O-])cc2)CC(C)(C)C1`, with 8.3%; and `Cc1cc(C)cc(NC(=O)C2CCCN(S(=O)(=O)c3ccc4[nH]c(=O)ccc4c3)C2)c1` (centres undefined), with -11.9%; and `COc1cc(/C=N/O)cc(Br)c1OCc1cccc(Cl)c1`, with -101% (active).

Turning to `O=C1CCC/C=C\C[C@@H](CC(=O)N(CCO)Cc2ccccc2)C(=O)NCCO1`, the activity change is 36.5%. Then `Cc1ccc(S(=O)(=O)N2CCC(C(=O)NCCC3=CCCCC3)CC2)cc1C`, with -2.64%; and `COc1ccc(CN(C)Cc2nc3cc(OC)c(OC)cc3c(=O)[nH]2)c(OC)c1`, with 1.63%. Then `O=C(NCc1cccnc1)c1cc(C2CCCCN2C(=O)CCc2ccccc2)on1` (centres undefined), with 19.3%; and `Cc1ccc(NC(=O)CN(C)Cc2ccc(F)cc2)c([N+](=O)[O-])c1`, with -62.3% (active); and `CC(C)Nc1ncnc2c1ncn2[C@H]1CN(Cc2ccncc2)C[C@@H](CO)O1`, with 22.2%.

For `O=C(Nc1nnc([C@H]2C[C@H](O)[C@@H](CO)O2)s1)c1cccc(Cl)c1`, the activity change is 25.3%. In the case of `CN1OC[C@@H]2CN(C(=O)C(C)(C)C)[C@H](c3ccc(-n4ccnc4)cc3)C[C@@H]21` it was -20.8%; in that of `Cc1ccc2c(c1)c1ncnc(N3CCc4ccccc4C3)c1n2C`, -19.9%. In the case of `Fc1ccccc1COc1ccccc1CNCc1ccncc1` it was -61.1% (active); in that of `CCCN1CCn2c3c(c4cc(Br)ccc42)CCCC31` (centres undefined), 42.1%. Regarding `COc1ccc2sc(-c3ccc(N(C)C)cc3)c(-c3ccc4cc[nH]c4c3)c2c1`, the activity change is -13.1%.

With `CCOC(=O)c1cc(-c2sc(NC(=O)c3ccccc3)nc2C)n(-c2ccc(Br)cc2)n1`, the activity change is -4.38%. In the case of `N#C/C(=C/c1ccc(N2CCOCC2)o1)C(=O)N1CCOCC1` it was -6.13%; in that of `Cc1ccccc1-c1nc(CS(=O)(=O)CC(=O)NC(C)c2ccccc2)c(C)o1` (centres undefined), -61.7% (active).

On to `COc1cc(/C=C2/C(=O)ON=C2C)ccc1OCc1ccccc1F`, for which the activity change is -99.7% (active). In the case of `COC(=O)C[C@@H]1C=C[C@@H](NC(=O)c2cccnc2)[C@@H](CO)O1` it was 2.57%; in that of `NCCCCC(C(=O)O)N(C(=O)OCc1ccccc1)C(=O)OCc1ccccc1` (centres undefined), -16.2%; in that of `COc1ccc(N2CCC(CNC(=S)Nc3c(C)cccc3C)C2)cc1` (centres undefined), -82.6% (active).

As for `CC(C)S(=O)(=O)c1csc(NC(=O)Nc2ccc(Cl)cc2)c1Cl`, the activity change was -95.1% (active). In the case of `Cc1ccc(S(=O)(=O)N2CCCCC2)cc1NC(=O)CCNC(=O)c1ccccc1Cl` it was 10.9%.

As to `CN1CCN(C(=O)C2=C[C@H](c3ccc4c(c3)OCO4)C[C@H](OCc3ccc(CO)cc3)O2)CC1`, the activity change is -10.6%. Then `COc1ccc(OCC(O)CNC(=O)Nc2ccc(Cl)cc2)cc1` (centres undefined), with 5.19%. Then `CSc1ncnc2c1ncn2CC(=O)C1CCC2C3CCC4=CC(=O)CCC4(C)C3CCC12C` (centres undefined), with -64.8% (active).

Consider `CCOC(=O)N/N=C/c1cccnc1`, for which the activity change is 33.8%. In the case of `COc1ccc(-c2csc(NC3OC(=O)c4ccccc43)n2)cc1` (centres undefined) it was -77.8% (active); in that of `CNN/C(N=Cc1ccc([N+](=O)[O-])s1)=N\S(=O)(=O)c1cc(C)c(Cl)cc1SCc1ccccc1`, -7.5%. With `CC[C@]12c3[nH]c4ccc(OC)cc4c3CCN1C(=O)C(CC(=O)NCc1ccco1)C[C@@H]2C(=O)N1CCN(C(=O)C2CC2)CC1` (some centres undefined), the activity change was 16.2%.

As for `Cc1ccc(S(=O)(=O)N2CCOCC2)cc1NC(=O)COC(=O)c1cnccn1`, the activity change was 2.75%. Then `COc1ccc(NS(=O)(=O)c2ccc(C(=O)Nc3c(C)n(C)n(-c4ccccc4)c3=O)cc2)cc1`, with -16.8%; and `O=C(COC(=O)c1ccccc1NC(=O)c1ccco1)Nc1ccc2c(c1)OC(F)(F)O2`, with 22.1%; and `Cc1ccc(-c2ccc(C3=CC(=O)CC(C)(C)C3=O)cc2)cc1`, with -18.9%. Regarding `CN(C)CCCN1C(=O)CSC1c1ccc([N+](=O)[O-])cc1` (centres undefined), the activity change was 36.5%.

For the compound `COc1cc(C)c(CN2CCN(C(=O)CCC(=O)c3ccc(C)s3)CC2)cc1OC`, the activity change was -4.16%. Then `COc1ccc(CC(=O)Nc2ccccc2NC(=O)c2ccco2)cc1OC`, with 12.9%; and `Cc1cc(/C=C2/SC(=O)N(CC(=O)N3CCCC3)C2=O)ccc1N1CCOCC1`, with -23.5%. Turning to `Cc1cc(C)nc(NC(=O)c2cccc([N+](=O)[O-])c2)c1`, the activity change was -4.03%.

For the compound `O=S(=O)(NCc1ccco1)c1cnc(Cl)c(Cl)c1`, the activity change is -67.1% (active). In the case of `NNc1cccc(C=Cc2ccccc2)cc1=O`, the activity change was -13.4%. Then `CC1(C)OC(=O)C2=C(C[C@@H](C3CC3)O[C@H]2CCc2cccc(Cl)c2)O1`, with 24.6%; and `CCCNC(=O)c1cc(C2CCCCN2S(=O)(=O)c2ccc(C#N)cc2)on1` (centres undefined), with -18.6%; and `COCCNC(=O)C1C(=O)Nc2ccccc2C(=O)N1c1ccc2c(c1)OCCO2` (centres undefined), with 23.8%. Then `CC(C)Cc1nnc(N)s1`, with -2.84%.

Turning to `CC(=O)NC(c1ccccc1)c1nc(-c2ccccc2C)cs1` (centres undefined), the activity change is 0.953%. In the case of `O=C(O)C1CCCN1c1nc(Cl)ccc1[N+](=O)[O-]` (centres undefined) it was -1.43%; in that of `Cc1ccc(C(=O)NCCc2nnc(SCC(=O)Nc3cccc(C(=O)O)c3)n2C)cc1`, 3.07%; in that of `S=C(c1ccc(-c2ccccc2)o1)N1CCCCC1`, -56.6% (active).

For `O=C(NCc1ccccc1)C1c2ccccc2OCC(=O)N1CCCN1CCOCC1` (centres undefined), the activity change was 89.8%. In the case of `CN(C)CCNC(=O)Nc1cccc(Cl)c1Cl` it was 2.19%; in that of `CC1(C(=O)Nc2cccnc2)Cc2c(-c3ccccc3)ccnc2O1` (centres undefined), -18%; in that of `Cc1ccc(Cc2c(-c3ccc(C)cc3)nc3c4ccccc4ccn23)cc1`, 27.7%. Then `CC(=O)CSc1nc(CCc2ccccc2)c(C#N)c(=O)[nH]1`, with 3.36%. Regarding `O=[N+]([O-])c1cccc(S(=O)(=O)NCc2ccccn2)c1`, the activity change is 11.4%. In the case of `COc1ccc(/C=C2\CCc3ccccc3C2=O)c(OC)c1OC` it was -71% (active). Then `O=C(Nc1ccc(N2CCCCC2)cc1)c1cc(S(=O)(=O)N2CCOCC2)ccc1F`, with -27.8%; and `O=C(Cn1cc(C(F)(F)F)ccc1=O)N/N=C/c1ccc(Cl)cc1Cl`, with 0%. With `OCCc1ccc(NCCc2ccco2)cc1`, the activity change is -19.5%. For the compound `CC(C)NC(=O)c1ccccc1S(=O)c1ccccc1C#N` (centres undefined), the activity change was -0.788%. Take `Nc1nc2cc(Cl)ccc2n1N`: the activity change was 32.9%.

As for `CN(C(=O)c1cccc(NC(=O)Cc2ccc(NC(=O)C3CCN(C(=O)C4CCCCC4)CC3)cc2)c1)C1CCC1`, the activity change was -1.34%.

Consider `COc1ccc(CCNc2nc(-c3cccc(NC(C)=O)c3)cs2)cc1OC`, for which the activity change is -53.6% (active). In the case of `CCOc1ccccc1/C=N/Nc1nc2ccccc2o1` it was 0%. In the case of `c1ccc2cc3c(NCCN4CCOCC4)ccnc3cc2c1` it was -83.2% (active); in that of `O=C(c1ccc(Cn2cc([N+](=O)[O-])cn2)o1)N1CCCC1`, 13.7%. Then `COc1cccc(-c2cnc(C(O)c3ccccc3OC)[nH]2)c1` (centres undefined), with 26.3%; and `CCCCCCCNC(=O)C1(CC2CC(c3cccc(Br)c3)=NO2)CCN(C(=O)c2cc(OCC)c(OCC)c(OCC)c2)CC1` (centres undefined), with -24.2%; and `C[C@H](CO)N1C[C@H](C)[C@@H](CN(C)S(=O)(=O)c2ccc(F)cc2)OCc2cnnn2CCCC1=O`, with -17.7%.

Consider `FC(F)(F)c1ccccc1Cc1c(-c2ccccc2)nc2c3ccccc3ccn12`, for which the activity change is 14.3%. Then `CCOc1cc(-c2nc3cc(C)ccn3c2NCC2CCCO2)ccc1O` (centres undefined), with 2.58%. In the case of `O=C(Oc1cccc(C(=S)N2CCOCC2)c1)c1cccc(Cl)c1` it was -5.21%; in that of `O=C(CCC(=O)N1CCN(S(=O)(=O)c2ccc(Cl)cc2)CC1)NCc1cccc(C(F)(F)F)c1`, -52.1% (active).
